Results filed as inconclusive are left out. Values without a mark were called inactive. Activity calls are given as the source filed them. Unless noted, the call rests on the fitted dose curve.
Assays:
[1] = target: Cytochrome P450 1A2 (Homo sapiens) (UniProt P05177); assay: p450-cyp1a2 (AID 410); conditions: recombinant CYP1A2, luciferin-ME demethylation, luminescence; series mostly up to 57 µM; further: potency means the concentration at half of the fitted maximal effect
Method in brief: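 Luminescent readout of luciferin formed from Luciferin-ME by human CYP1A2; data normalized against complete inhibition by 57 uM furafylline. Enzyme 20nM, substrate 100uM at Km, 100mM KPO4 buffer, 60 min reaction at room temperature.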

[2] = AP1 Signaling Pathway (AID 357; active means well fitted curve in either direction with a large enough effect, not every such curve was filed as active;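 further: ME-180 reporter cells stimulated with EGF at its EC50 level; on the % scale 0 is the no-effect control and ±100 the full control effect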); conditions: ME-180 AP-1-bla reporter, EGF-induced, beta-lactamase ratio, 5 h; at 38 µM (top of the series)
Method in brief: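 Titration-series screen for positive or negative modulators of EC50 EGF-induced signaling in ME-180 cells carrying an AP-1-driven beta-lactamase reporter. After 5 hours at 37 degrees Celsius, CCF4 460nm/530nm emission ratio gave %Activity; AC50 values derived.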

[3] = Stat Signaling Pathway (AID 446; active means well fitted curve in either direction with a large enough effect, not every such curve was filed as active;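 further: ME-180 cervical cancer cells given 40 pM IL-6 alongside compound; SIE-controlled beta-lactamase reporter measured as 460/530 nm FRET emission ratio; on the % scale 0 is the no-effect control and ±100 the full control effect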); conditions: ME-180 SIE beta-lactamase reporter, IL-6 stimulated, 5 h; at 38 µM (top of the series)
Method in brief: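 ME-180 SIE-bla cells; overnight plating; cpd + IL-6 40 pM, 5 h, 37 C; LiveBLAzer 2.5 h RT; 460/530 nm emission ratio. Normalized to 300 pM IL-6 and 125 nM JAK inhibitor controls.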

[4] = Cell Viability - BJ (AID 421); conditions: BJ fibroblast viability, qHTS;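 further: potency means the concentration at half of the fitted maximal effect; cells exposed to compound for 40 hours at 37 °C before readout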
Method in brief: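 Luminescent ATP signal (CellTiter-Glo, 20 min at room temperature) served as the read-out of viable BJ cells after 40 hours of compound treatment. Responses were scaled between DMSO and 100 uM tamoxifen, and AC50 values were obtained by Hill modeling.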

[5] = Cell Viability - Jurkat (AID 426;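 active means dose-dependent loss of cell ATP signal giving a full or clear fitted curve, ranked by lower potency value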; further: potency means the concentration at half of the fitted maximal effect); conditions: qHTS
Method in brief: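 qHTS, 1536-well; Jurkat E6-1, 5000 cells/well, complete medium; cpd 40 hr, 37 °C; CellTiter-Glo 20 min RT; luminescence. AC50 by Hill fit.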

[6] = Cell Viability - HepG2 (AID 433); conditions: qHTS;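 further: potency means the concentration at half of the fitted maximal effect; potency for ATP loss meaning cytotoxicity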
Method in brief: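 Cytotoxicity read as ATP loss (CellTiter-Glo luminescence) after 40 hr compound exposure of HepG2, 1500 cells/well, 37 °C. AC50 by Hill equation; 0% set by DMSO, 100% inhibition by 100 uM tamoxifen.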

[7] = Cell Viability - MRC5 (AID 434); conditions: MRC5 lung fibroblast viability, qHTS;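 further: potency means the concentration at half of the fitted maximal effect; potency reflects cytotoxicity seen as loss of intracellular ATP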
Method in brief: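 MRC5 normal human lung fibroblasts, 1500 cells/well, exposed to compound for 40 hr at 37 C. Cellular ATP was read by CellTiter-Glo luminescence; data normalized to DMSO and 100 uM tamoxifen, with AC50 from Hill fits.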

[8] = Cell Viability - SK-N-SH (AID 435); conditions: SK-N-SH neuroblastoma cell viability qHTS; further: potency means the concentration at half of the fitted maximal effect
Method in brief: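 qHTS cytotoxicity: CellTiter-Glo ATP luminescence after 40 h compound exposure of human neuroblastoma SK-N-SH cells at 37 °C. AC50 derived by Hill-equation fitting, with DMSO as basal and 100 uM tamoxifen as full inhibition.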

[9] = Cell Viability - Hek293 (AID 427;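 active means compounds whose dose-response curve shows a full or clear partial loss of cell viability, called from curve shape rather than a numeric limit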;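 further: potency means the concentration at half of the fitted maximal effect; cells exposed to compound for 40 hours at 37 °C before reading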); conditions: qHTS
Method in brief: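 Luminescent ATP read-out (CellTiter-Glo, 20 min RT) after 40 hr compound exposure at 37 °C in complete medium. Signal normalized to DMSO (basal) and 100 uM tamoxifen (100% inhibition); concentration-response fitted with the standard Hill equation to give AC50.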

Chain of Cytochrome P450 1A2 (Homo sapiens) (P05177 whole entry, looked up): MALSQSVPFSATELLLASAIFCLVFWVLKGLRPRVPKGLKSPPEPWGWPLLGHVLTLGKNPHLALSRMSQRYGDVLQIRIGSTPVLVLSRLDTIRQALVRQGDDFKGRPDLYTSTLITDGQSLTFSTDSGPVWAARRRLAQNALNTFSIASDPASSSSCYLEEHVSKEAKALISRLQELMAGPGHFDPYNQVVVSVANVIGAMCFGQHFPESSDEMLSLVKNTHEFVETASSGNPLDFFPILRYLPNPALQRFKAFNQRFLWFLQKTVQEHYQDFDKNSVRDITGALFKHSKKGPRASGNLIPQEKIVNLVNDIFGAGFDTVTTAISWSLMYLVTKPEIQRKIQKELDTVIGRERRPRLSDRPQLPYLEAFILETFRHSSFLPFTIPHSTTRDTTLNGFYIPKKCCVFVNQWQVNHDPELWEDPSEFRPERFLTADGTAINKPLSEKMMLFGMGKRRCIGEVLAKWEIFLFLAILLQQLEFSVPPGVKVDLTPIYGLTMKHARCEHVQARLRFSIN

| Compound | Potency [1] | activity change, negative = inhibition [2] [%] | activity, negative = inhibition [3] [%] | Potency [4] [µM] | Potency [5] [µM] | Potency [6] [µM] | Potency [7] [µM] | Potency [8] [µM] | Potency [9] [µM] |
| --- | --- | --- | --- | --- | --- | --- | --- | --- | --- |
| COc1ccc(C(=O)c2c(C)n(CCN3CCOCC3)c3cc(I)ccc23)cc1 | 15.8 µM (active) |  |  |  |  |  |  |  |  |
| S=C(NC1CCCCC1)N1CCC(c2cnc[nH]2)CC1 |  | -10.5 | 6.17 |  |  |  |  |  |  |
| CCOP(=O)(NC(C)C)Oc1ccc(SC)c(C)c1 (stereo not given) |  |  |  | > 92 | > 92 | > 92 | > 92 | > 92 |  |
| Cc1cc(O)ccc1Cl |  |  |  | > 92 | > 92 | > 92 | > 92 | > 92 | > 92 |
| C=CC(=O)NCNC(=O)C=C |  |  |  | > 92 | > 92 | > 92 | > 92 | > 92 | > 92 |
| CC(C)(O)C(=O)Nc1ccc([N+](=O)[O-])c(C(F)(F)F)c1 |  |  |  | > 92 | > 92 | > 92 | > 92 | > 92 | > 92 |
| O=S(=O)(c1ccc(Cl)cc1)c1ccc(Cl)cc1 |  |  |  | > 92 | > 92 | > 92 | > 92 | > 92 | > 92 |
| OCCCBr |  |  |  | > 92 | > 92 | > 92 | > 92 | > 92 | > 92 |
| c1cc2ccc3cccc4ccc(c1)c2c34 |  |  |  | > 92 | > 92 | > 92 | > 92 | > 92 | > 92 |
| Nc1ccc(Cl)cc1 |  |  |  | > 92 | > 92 | > 92 | > 92 | > 92 | > 92 |

From PubChem BioAssay (NCATS)
